The list is not random: actives were taken first. Their share in the collection is about 3.3%.
Mcl1 Noxa PPI: Mcl-1/Noxa binding inhibitors, primary screen, biochemical, TR-FRET, 1536-well; hit rate 1.5% among 220,000; TR-FRET Mcl-1/Noxa peptide binding, 2 h; inhibition, % at 21.7 µM; Induced myeloid leukemia cell differentiation protein Mcl-1 (Homo sapiens), Q07820; AID 1022, 2008;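 active = compounds that cut the protein-peptide binding signal by more than 50% relative to plate controls in a single-dose test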;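 also: His-tagged Mcl-1 with rhodamine Noxa BH3 peptide and terbium anti-His antibody; 0% = Mcl-1 plus Noxa peptide wells and 100% = peptide-only wells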
Bim-Mcl-1: inhibitors of Bim peptide binding to Mcl-1, primary screen, biochemical, bead-based flow cytometry, multiplex | Induced myeloid leukemia cell differentiation protein Mcl-1 (Homo sapiens), Q07820 | Bim peptide-Mcl-1 binding | inhibition, % at 10 µM | hit rate 0.1% among 190,000 | AID 1009, 2008; in the data active = inhibition above about 40%;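 also: 0% = no compound tracer wells and 100% = peptide blocker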
Mcl1-Bid inh: Mcl-1/Bid binding inhibitors, primary screen, biochemical, TR-FRET, 1536-well; Induced myeloid leukemia cell differentiation protein Mcl-1 (Homo sapiens), Q07820; TR-FRET Mcl-1/Bid-Dy647 peptide binding; inhibition, % at 21.7 µM; hit rate 0.97% among 220,000; AID 1021, 2008;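 active = compounds that cut the binding signal by more than half at the single screening dose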;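 also: His-tagged Mcl-1 with europium anti-His antibody binding Bid BH3 peptide; 0% = Mcl-1 plus peptide wells and 100% = peptide-only wells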
14-3-3 Bad PPI: inhibitors of 14-3-3 zeta/Bad binding, primary screen, biochemical, TR-FRET, bovine 14-3-3 zeta; hit rate 0.71% among 220,000; inhibition, % at 21.7 µM; 14-3-3 protein zeta/delta (Bos taurus), P63103; AID 781, 2007; TR-FRET 14-3-3zeta/Dy647-pBad peptide displacement, 1 h;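 active = inhibition above about 70%, limit read from the data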;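 also: 0% = full 14-3-3 plus peptide FRET controls and 100% = background without 14-3-3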
NCF1 inh: p47phox/p22phox peptide binding inhibitors, primary screen, biochemical, uHTS, NADPH oxidase regulatory subunit | Neutrophil cytosol factor 1 (Homo sapiens), P14598 | fluorescence polarization, 2 h | inhibition, % at 24.7 µM | hit rate 0.53% among 220,000 | AID 1274, 2008;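 also: 0% = p47phox with labelled peptide and 100% = labelled peptide alone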
eIF4E-4G inh: eIF4E–eIF4G protein interaction inhibitors, primary screen, biochemical, uHTS, TR-FRET, eIF4GI fragment; Eukaryotic translation initiation factor 4E (Mus musculus) + Eukaryotic translation …; TR-FRET eIF4E-eIF4GI(517-606) binding, 2 h; inhibition, % at 21.7 µM; hit rate 0.37% among 220,000; AID 782, 2007;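 also: 0% = full FRET control wells and 100% = background wells lacking eIF4GI fragment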
Target sequence (P63073 whole entry, looked up, the tested form may be a part): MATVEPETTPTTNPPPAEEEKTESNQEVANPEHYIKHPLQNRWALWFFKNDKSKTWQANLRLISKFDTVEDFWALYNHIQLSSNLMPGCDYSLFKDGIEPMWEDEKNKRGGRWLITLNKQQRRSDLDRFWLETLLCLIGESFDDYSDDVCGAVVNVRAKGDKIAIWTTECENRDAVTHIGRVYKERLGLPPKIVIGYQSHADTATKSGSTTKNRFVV
Target sequence (Q04637 whole entry, looked up, the tested form may be a part): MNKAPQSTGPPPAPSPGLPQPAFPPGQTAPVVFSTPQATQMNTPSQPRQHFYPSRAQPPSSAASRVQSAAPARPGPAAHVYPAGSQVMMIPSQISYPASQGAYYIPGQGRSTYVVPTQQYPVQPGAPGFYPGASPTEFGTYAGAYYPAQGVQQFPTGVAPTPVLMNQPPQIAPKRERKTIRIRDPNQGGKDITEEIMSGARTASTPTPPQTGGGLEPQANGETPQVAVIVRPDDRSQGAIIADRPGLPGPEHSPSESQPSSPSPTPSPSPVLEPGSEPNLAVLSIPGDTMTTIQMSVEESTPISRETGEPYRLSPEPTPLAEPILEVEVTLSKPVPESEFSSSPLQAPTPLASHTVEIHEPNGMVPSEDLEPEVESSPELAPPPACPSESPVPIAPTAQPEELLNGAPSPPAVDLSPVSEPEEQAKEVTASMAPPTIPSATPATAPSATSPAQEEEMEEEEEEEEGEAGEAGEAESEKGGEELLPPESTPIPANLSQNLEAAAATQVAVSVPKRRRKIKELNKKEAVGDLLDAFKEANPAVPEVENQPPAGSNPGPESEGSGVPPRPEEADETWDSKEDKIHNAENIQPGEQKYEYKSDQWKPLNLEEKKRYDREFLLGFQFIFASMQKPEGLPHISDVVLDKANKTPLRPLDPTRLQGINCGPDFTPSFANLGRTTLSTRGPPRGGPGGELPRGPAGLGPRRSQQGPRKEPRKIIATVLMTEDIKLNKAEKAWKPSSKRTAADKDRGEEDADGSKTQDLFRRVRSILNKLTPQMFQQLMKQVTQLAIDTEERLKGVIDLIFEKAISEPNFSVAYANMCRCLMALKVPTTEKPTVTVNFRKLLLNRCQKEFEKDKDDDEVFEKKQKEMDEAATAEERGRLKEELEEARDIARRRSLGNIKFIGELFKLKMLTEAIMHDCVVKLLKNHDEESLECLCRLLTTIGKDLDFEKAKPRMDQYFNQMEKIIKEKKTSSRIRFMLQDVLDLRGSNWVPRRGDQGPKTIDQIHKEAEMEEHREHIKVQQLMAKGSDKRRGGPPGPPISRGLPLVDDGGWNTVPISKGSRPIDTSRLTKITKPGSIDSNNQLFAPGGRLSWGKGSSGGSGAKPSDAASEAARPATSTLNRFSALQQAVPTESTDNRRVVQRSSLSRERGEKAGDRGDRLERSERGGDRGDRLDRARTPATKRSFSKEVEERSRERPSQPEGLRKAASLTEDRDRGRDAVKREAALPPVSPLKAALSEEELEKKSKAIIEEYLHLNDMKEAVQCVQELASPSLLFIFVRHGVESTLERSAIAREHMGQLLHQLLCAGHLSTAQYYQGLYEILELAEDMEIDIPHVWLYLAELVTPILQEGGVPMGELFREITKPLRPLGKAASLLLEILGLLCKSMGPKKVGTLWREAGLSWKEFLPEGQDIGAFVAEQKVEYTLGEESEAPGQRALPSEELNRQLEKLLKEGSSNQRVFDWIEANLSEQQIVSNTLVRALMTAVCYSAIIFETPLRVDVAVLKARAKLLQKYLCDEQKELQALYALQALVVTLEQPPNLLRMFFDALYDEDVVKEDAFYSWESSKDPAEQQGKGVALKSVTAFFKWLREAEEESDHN
Active calls of the source: *; nt = not tested or not shown; [ ] = remark or other dose.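 The calls were made as follows, unless noted: active = inhibition above about 30% (limit read from the data); inactive = the rest.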

SMILES | Mcl1 Noxa PPI | Bim-Mcl-1 | Mcl1-Bid inh | 14-3-3 Bad PPI | NCF1 inh | eIF4E-4G inh
Cc1oc(-c2ccccc2)[n+]([O-])c1C | nt | -1.0 | nt | nt | nt | nt
CC(=O)Nc1ccc(S(=O)(=O)NC2(C(F)(F)F)C(=O)Nc3c2c(=O)[nH]c(=O)n3Cc2ccco2)cc1 (centres undefined) | 56.4* | -7.0 | -39.4 | 3.8 | 5.1 | 1.3
O=C(Cc1ccc(Cl)cc1)N1CCN(C(=O)c2ccco2)CC1 | 8.2 | -2.0 | -9.0 | 1.5 | -5.3 | -1.5
Nc1nc(NCc2ccco2)nc(Nc2ccccc2)c1[N+](=O)[O-] | 16.8 | nt | -7.6 | 2.8 | 76.2* | 2.5
Cc1ccc(C2(CCNCc3ccc(N(C)C)cc3)CCOC(C(C)C)C2)cc1 (centres undefined) | 56.4* | 0.0 | -35.1 | -3.7 | -7.5 | -6.6
Cc1ccccc1S(=O)c1ccccc1C(=O)O (centres undefined) | 13.5 | nt | -3.5 | -0.3 | -5.2 | -0.6
Cc1c(N=Nc2c(-c3ccc([N+](=O)[O-])cc3)[nH]n(C(N)=S)c2=O)cccc1[N+](=O)[O-] | 115.7* | 0.0 | 97.8* | 91.6* | 22.2 | 33.5*
CC1CCCC(NC2CCCCNC2=O)C1 (centres undefined) | -10.8 | 2.0 | 83.1* | 10.6 | -4.9 | 1.8
O=S(=O)(Nn1cnnc1)c1ccc(F)cc1 | 34.2 | -1.0 | -12.2 | -2.2 | 26.3 | -2.1
CCOc1ccc2nc(-c3cc(NC(C)=O)ccc3O)sc2c1 | -4.6 | 1.0 | -26.1 | -3.1 | -9.2 | -1.2
COc1cc(C(c2nnnn2C(C)(C)C)N2CCN(c3nc4ccccc4s3)CC2)ccc1O (centres undefined) | 73.2* | 10.0 | 3.9 | -9.8 | -0.7 | 3.4
Cc1sc2ncn(CC(=O)NCc3ccco3)c(=O)c2c1-c1ccc(F)cc1 | 5.9 | 2.0 | -30.0 | 0.0 | -19.5 | 4.8
CCOC(=O)c1cncc(O)c1 | 9.0 | nt | -137.4 | 1.5 | 2.1 | -1.2
Oc1ccc(/C=N/N=C(c2ccccc2)c2ccccc2)c(O)c1O | 101.2* | -1.0 | 6.4 | 16.6 | -3.2 | 33.4*[fluorescence artefact?]
CC(C)=NNc1cc([N+](=O)[O-])cc2c1C(=O)N(C)S2=O (centres undefined) | 7.9 | -2.0 | -34.5 | -1.4 | -4.0 | -3.3
CCCC(=O)OCCNc1cc(Sc2nc3ccccc3[nH]2)c2nonc2c1[N+](=O)[O-] | 51.8* | -1.0 | -62.2 | -11.8 | -5.0 | -2.7
CCOC(=O)c1c(C)n(-c2ccc(C)cc2)c2ccc(OCC(O)CN3CCN(C)CC3)cc12 (centres undefined) | 13.1 | -2.0 | 4.5 | 42.7 | 54.0* | 14.6
Cc1nc2c(O)cccc2cc1CO | -38.8 | nt | -47.9 | -8.0 | -5.5 | 8.3
CN(C)CC(C)(C)CNC(=O)C1CCN(Cc2ccccc2O)CC1 | 20.4 | 0.0 | 58.5* | 43.0 | -4.8 | -20.2
Cc1ccc(-c2nnc(-c3ccccc3)o2)cc1 | 5.6 | 0.0 | -5.3 | 4.7 | -7.3 | -1.2
Cc1ccc(OC(=O)C(C)c2cccc(C(=O)c3ccccc3)c2)cc1 (centres undefined) | 12.0 | -4.0 | -6.1 | 13.5 | 31.4* | -0.5
COc1cc(/C=C(\NC(=O)c2ccccc2)C(=O)NCCO)c([N+](=O)[O-])cc1OC | -2.5 | -3.0 | -20.4 | -7.2 | -4.5 | -1.2
COCCNC(=O)/C(C#N)=C/C=C/c1ccccc1[N+](=O)[O-] | 12.7 | -6.0 | -13.1 | -2.8 | -8.3 | -0.4
O=c1c(-c2ccccc2)c(O)cc(-c2ccncc2)n1-c1ccc(Cl)cc1 | 8.8 | 1.0 | -32.2 | -5.3 | -11.6 | -0.2
c1ccc(-c2nc(NCC3CCCO3)c3oc4ccccc4c3n2)cc1 (centres undefined) | 28.6 | 0.0 | 16.8 | 70.5* | -6.8 | 2.5

Screening results (PubChem BioAssay)
